Measurements: ChEMBL document CHEMBL3988442, “University of Dundee, Small-Polar-MMV Screening Library” (2021)
For some of these results: Measured potencies and affinities stand elsewhere.

Experiments:
Parameters in all cases: scale not given: direction of the effect not stated beside the values
[1] = target: Protein translocase subunit SecA (Escherichia coli (strain K12)) (UniProt P10408); test: Assay to Identify E. coli SecA ATPase Inhibitors; assay type: functional; conditions: 30 µM
[2] = target: T1, Ubiquitin-activating enzyme e1, putative (Leishmania donovani (strain BPK282A1)) (UniProt E9BSI1); test: Leishmania donovani Ubiquitin Activating Enzyme (LdE1); assay type: functional; conditions: 30 µM
T1 sequence (whole entry): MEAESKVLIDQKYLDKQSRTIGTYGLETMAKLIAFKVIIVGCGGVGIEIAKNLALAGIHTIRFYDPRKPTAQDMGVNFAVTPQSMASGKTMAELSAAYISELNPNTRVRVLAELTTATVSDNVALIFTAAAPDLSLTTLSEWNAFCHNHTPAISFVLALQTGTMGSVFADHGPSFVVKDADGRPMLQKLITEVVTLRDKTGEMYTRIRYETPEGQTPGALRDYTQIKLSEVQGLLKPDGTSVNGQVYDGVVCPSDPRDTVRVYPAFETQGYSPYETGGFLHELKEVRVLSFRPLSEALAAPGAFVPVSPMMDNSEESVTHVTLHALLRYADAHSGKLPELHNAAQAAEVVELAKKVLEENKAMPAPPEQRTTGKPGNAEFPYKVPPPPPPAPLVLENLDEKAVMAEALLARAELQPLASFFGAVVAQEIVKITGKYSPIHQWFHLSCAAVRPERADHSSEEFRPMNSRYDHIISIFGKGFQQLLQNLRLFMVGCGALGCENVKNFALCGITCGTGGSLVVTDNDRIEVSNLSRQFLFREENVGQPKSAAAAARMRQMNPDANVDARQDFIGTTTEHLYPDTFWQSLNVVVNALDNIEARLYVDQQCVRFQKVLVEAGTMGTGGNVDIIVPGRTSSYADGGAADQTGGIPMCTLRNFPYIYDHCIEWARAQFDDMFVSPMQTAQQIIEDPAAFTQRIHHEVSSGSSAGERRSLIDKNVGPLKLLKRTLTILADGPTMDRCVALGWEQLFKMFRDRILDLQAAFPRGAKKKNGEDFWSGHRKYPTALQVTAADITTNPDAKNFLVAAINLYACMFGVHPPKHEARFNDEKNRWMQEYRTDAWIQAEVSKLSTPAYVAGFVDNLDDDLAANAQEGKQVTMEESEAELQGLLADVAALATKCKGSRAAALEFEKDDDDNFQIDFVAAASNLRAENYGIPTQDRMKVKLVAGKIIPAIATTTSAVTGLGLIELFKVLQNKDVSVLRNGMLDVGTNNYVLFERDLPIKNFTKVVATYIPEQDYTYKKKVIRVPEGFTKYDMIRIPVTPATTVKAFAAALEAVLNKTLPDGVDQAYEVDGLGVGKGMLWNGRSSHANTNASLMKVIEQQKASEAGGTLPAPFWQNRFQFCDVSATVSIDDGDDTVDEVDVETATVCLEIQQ

[3] = target: AMP-activated protein kinase, AMPK (Homo sapiens) (UniProt P54646+O43741+P54619+Q9UGJ0+Q9Y478+Q13131+Q9UGI9); test: AMP-dependent Kinase enzyme assay. An in vitro enzyme assay that detects ADP turnover that is directly proportional to AMPK activity. This uses naive AMPK that is activated during the assay with MK-8722; assay type: functional; conditions: 30 µM
[4] = target: Sialic acid-binding Ig-like lectin 9 (Homo sapiens) (UniProt Q9Y336); test: Hs-Siglec9 ALPHAscreen SOP 20170721; conditions: 10 µM
Chain of Sialic acid-binding Ig-like lectin 9 (Homo sapiens) (Q9Y336 whole entry): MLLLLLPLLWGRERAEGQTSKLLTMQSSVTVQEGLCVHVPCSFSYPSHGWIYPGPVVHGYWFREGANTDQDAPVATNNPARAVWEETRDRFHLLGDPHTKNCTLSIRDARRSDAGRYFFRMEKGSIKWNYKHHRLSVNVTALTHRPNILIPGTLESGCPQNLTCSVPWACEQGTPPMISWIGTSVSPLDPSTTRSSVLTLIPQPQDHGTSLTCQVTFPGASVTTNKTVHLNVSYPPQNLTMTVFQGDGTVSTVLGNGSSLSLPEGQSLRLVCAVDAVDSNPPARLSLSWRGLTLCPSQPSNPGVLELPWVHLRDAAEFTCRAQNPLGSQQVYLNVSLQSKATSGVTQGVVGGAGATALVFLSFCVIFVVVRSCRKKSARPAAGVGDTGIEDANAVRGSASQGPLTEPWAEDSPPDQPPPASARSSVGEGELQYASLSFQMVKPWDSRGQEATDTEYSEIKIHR

Trypanosoma cruzi = test: Trypanosoma cruzi phosphomannomutase and mannose-1-phosphate guanylyltransferase assay; assay type: functional; conditions: 10 µM
[5] = target: T2, Arginase-2, mitochondrial (Homo sapiens) (UniProt P78540); test: in vitro enzyme assay to detect the production of urea directly proportional to the activity of Arginase II; assay type: functional; conditions: 33.3 µM; also: in the data most compounds retested in dose-response had high values
T2 sequence (whole entry): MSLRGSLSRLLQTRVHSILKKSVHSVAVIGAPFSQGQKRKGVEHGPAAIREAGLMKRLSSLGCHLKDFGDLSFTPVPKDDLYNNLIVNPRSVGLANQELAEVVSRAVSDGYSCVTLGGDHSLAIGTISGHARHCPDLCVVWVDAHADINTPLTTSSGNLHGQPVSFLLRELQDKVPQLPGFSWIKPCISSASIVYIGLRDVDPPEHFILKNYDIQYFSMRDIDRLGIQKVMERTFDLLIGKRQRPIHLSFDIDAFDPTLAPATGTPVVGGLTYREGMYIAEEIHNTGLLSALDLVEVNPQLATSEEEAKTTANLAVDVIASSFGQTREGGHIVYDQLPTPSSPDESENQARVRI

[6] = target: T3, Proteasome subunit beta (Trypanosoma cruzi) (UniProt O96673); test: Trypanosoma cruzi proteasome chymotrypsin-like activity (TcProtChymo) assay.; also: in the data most compounds retested in dose-response had high values; assay type: functional; conditions: 9.37 µM
T3 sequence (whole entry): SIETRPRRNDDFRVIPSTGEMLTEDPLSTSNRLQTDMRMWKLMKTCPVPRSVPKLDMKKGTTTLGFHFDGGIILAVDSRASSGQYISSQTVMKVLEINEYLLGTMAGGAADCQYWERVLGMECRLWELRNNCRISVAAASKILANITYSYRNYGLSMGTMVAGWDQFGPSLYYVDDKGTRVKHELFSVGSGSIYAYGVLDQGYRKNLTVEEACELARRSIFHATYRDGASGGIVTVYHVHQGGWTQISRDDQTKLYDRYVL

Homo sapiens = species: Homo sapiens; test: To identify inhibition of the IFN signalling (Jak-Stat) pathway via expression of an eGFP reporter gene under the control of an IFN-stimulated response element (ISRE) containing MxA promoter.; assay type: functional; conditions: 30 µM
[7] = target: T4, Tyrosyl-tRNA synthetase, putative (Trypanosoma cruzi (strain CL Brener)) (UniProt Q4DSP6); test: Trypanosoma cruzi tyrosyl tRNA synthetase (TcYRS) _High Tyrosine SOP; assay type: functional; conditions: 30 µM; also: in the data most compounds retested in dose-response had high values
T4 sequence (whole entry): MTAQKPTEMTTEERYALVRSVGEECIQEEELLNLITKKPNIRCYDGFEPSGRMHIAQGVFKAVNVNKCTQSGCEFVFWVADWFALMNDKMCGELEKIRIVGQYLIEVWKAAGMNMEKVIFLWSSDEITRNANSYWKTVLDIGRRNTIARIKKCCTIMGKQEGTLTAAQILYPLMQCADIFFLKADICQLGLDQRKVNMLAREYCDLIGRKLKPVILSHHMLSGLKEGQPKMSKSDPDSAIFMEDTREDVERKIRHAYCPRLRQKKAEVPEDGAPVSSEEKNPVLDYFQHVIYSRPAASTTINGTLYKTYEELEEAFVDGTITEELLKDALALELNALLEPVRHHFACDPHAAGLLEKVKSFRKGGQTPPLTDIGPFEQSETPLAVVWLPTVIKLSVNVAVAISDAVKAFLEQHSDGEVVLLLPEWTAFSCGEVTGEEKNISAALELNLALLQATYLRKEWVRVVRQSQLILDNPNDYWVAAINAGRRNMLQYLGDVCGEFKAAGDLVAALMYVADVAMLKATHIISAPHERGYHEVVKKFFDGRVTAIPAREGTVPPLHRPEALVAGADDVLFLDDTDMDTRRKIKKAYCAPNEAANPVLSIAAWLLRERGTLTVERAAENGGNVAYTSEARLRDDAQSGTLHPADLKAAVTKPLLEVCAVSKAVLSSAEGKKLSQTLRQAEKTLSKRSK

[8] = target: T4, Tyrosyl-tRNA synthetase, putative (Trypanosoma cruzi (strain CL Brener)); test: Trypanosoma cruzi tyrosyl tRNA synthetase (TcYRS) SOP; assay type: functional; conditions: 30 µM
[9] = target: Chromo domain-containing protein 1 (Saccharomyces cerevisiae (strain ATCC 204508 / S288c) (Baker's yeast)) (UniProt P32657); test: ScCHD-1 Enzyme Inhibition Assay; assay type: functional; conditions: 30 µM; also: in the data most compounds retested in dose-response had high values
Chain of Chromo domain-containing protein 1 (Saccharomyces cerevisiae (strain ATCC 204508 / S288c) (Baker's yeast)) (P32657 whole entry, the tested form may be a part): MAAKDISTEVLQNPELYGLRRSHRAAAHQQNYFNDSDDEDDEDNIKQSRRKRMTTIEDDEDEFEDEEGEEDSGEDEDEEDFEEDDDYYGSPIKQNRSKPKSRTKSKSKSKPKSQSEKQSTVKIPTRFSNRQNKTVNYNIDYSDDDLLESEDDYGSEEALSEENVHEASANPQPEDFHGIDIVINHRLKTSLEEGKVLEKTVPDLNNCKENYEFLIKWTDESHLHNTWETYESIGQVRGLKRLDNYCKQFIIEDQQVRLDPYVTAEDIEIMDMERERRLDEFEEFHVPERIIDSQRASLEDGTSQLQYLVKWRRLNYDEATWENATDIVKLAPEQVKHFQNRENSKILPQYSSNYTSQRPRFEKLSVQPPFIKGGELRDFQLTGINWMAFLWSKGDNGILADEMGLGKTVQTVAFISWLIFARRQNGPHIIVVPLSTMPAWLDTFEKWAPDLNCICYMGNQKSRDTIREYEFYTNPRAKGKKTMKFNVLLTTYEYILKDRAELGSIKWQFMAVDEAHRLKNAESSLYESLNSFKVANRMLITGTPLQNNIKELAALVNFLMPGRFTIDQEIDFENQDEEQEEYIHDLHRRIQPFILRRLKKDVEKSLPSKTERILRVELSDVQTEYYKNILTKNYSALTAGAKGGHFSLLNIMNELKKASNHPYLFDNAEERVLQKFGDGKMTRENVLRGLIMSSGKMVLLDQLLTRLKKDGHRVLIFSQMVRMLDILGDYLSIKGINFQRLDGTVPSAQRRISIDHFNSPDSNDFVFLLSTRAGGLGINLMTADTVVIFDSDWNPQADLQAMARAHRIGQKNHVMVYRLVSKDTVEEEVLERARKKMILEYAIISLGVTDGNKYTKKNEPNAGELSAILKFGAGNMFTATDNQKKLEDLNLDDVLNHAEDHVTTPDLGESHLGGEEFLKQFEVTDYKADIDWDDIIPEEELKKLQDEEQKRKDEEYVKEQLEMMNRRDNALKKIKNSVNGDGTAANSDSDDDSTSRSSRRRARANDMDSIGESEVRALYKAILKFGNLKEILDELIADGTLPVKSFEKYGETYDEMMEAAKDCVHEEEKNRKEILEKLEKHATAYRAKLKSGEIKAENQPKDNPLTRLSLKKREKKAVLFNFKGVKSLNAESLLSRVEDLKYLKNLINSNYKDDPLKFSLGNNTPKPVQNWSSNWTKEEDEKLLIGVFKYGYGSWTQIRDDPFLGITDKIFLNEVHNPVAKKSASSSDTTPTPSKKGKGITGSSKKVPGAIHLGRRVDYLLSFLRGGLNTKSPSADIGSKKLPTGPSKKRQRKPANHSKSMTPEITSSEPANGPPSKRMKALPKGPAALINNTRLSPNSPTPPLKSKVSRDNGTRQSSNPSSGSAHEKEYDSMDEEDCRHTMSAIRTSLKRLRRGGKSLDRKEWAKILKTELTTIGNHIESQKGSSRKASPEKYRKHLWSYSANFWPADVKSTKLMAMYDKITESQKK

Chain of Protein translocase subunit SecA (Escherichia coli (strain K12)) (P10408 whole entry): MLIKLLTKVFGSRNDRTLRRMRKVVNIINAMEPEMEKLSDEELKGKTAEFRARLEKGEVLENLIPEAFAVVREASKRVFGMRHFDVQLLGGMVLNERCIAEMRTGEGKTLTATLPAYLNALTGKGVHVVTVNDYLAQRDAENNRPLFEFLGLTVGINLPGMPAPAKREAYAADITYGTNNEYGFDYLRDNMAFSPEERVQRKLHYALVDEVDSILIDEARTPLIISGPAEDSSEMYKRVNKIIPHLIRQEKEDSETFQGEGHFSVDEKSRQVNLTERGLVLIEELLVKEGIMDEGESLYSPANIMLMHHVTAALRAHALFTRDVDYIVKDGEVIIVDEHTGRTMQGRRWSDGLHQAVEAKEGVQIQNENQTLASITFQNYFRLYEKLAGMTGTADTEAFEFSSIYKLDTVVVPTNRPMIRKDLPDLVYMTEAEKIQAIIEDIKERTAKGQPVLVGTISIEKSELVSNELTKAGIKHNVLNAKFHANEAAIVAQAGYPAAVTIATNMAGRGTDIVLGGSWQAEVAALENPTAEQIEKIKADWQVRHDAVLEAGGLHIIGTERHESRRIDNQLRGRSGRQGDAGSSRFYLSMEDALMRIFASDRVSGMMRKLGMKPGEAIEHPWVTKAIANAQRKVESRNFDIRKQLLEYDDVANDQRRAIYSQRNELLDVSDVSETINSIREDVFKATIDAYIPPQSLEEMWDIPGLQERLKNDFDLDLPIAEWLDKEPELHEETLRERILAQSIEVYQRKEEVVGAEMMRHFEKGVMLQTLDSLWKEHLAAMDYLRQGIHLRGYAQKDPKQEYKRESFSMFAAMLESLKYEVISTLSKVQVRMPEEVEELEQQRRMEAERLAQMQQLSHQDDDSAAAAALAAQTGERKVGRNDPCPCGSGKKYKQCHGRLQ

Compound	Percent Effect [1]	Percent Effect [2]	Percent Effect [3]	Percent Effect [4]	Percent Effect (Trypanosoma cruzi)	Percent Effect [5]	Percent Effect [6]	Percent Effect (Homo sapiens)	Percent Effect [7]	Percent Effect [8]	Percent Effect [9]
COC(=O)c1cccc(NC(=O)CCn2nc(-c3cccs3)oc2=O)c1	-5.54%	10.8%	11.1%	-7.27%	-5.11%	-4.25%	5.92%	7.13%	0%	6.1%	-3.3%
O=C1OC2(CCN(C3CCCOC3)CC2)CN1CCc1ccccc1 (stereo unspecified)	-0.187%	7.79%	-6.88%	5.02%	-3.64%	-11%	14%	15.6%	3.23%	6.17%	0.643%
Cn1ccc(-c2cc(C(=O)N3CCOCC3)c3ccccn23)n1	1.94%	10.8%	19.9%	17.5%	-8.5%	2.87%	12.7%	35.5%	-4.32%	2.56%	-7.76%
COCC1CN(C(=O)C2=CCCCC2)Cc2cnn(CC3CC3)c21 (stereo unspecified)	-1.86%	13%	2.96%	2.46%	1.48%	-4.52%	10.1%	18%	7.41%	16.7%	-9.46%
O=C(NCc1ccccc1CN1CCC(O)CC1)Nc1cccnc1	-1.42%	-5.41%	-1.33%	2.18%	0.193%	2.38%	8.79%	-8.19%	1.59%	-2.44%	-1.85%
CN1CCN(Cc2nnc(C3CCN(CC4CC4)CC3)n2C)CC1	0.271%	8.22%	4.92%	1.71%	3.13%	7.27%	13.3%	22.3%	8.6%	17.5%	-3.38%
CC(NC(=O)NCc1ccc(Cl)cc1)c1ccccn1 (stereo unspecified)	-1.55%	1.27%	3.12%	3.62%	5.23%	-6.24%	12%	12.2%	2.08%	0%	-24.6%
CC(C)N1Cc2c(C(=O)N3CCOCC3)nn(C)c2C1	-3.37%	-2.7%	4.04%	1.67%	-1.66%	0.955%	17.3%	-39.2%	-1.08%	5.13%	4.29%
CC(C)c1csc(C2CCCN(C(=O)c3ncccn3)C2)n1 (stereo unspecified)	-4.12%	-2.7%	4.03%	-10.4%	-4.99%	-0.744%	3.69%	7.7%	-3.23%	-3.7%	-2.9%
CCCC(C)CN1CCC(n2cc(CCCO)nn2)CC1 (stereo unspecified)	-3.6%	4.17%	-2.5%	0.0396%	1.46%	1.32%	2.28%	-7.18%	4.21%	5.13%	0.69%
OC(CN1CCN(Cc2nnc(C3CC3)o2)CC1)c1ccccc1 (stereo unspecified)	-4.5%	10.1%	-8.23%	15.1%	-3.31%	1.9%	-3.19%	17.6%	2.46%	13.9%	-2.36%
